Hedgehog inh: Sonic Hedgehog pathway inhibition; Shh-LIGHT2 Gli-luciferase reporter, 30 h; inhibition, % (no concentration beside the values); 2.1% of 22,000 active; AID 2313;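 active = mean inhibition across valid replicates above about 65%, limit read from the data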;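 note: pathway switched on by Shh-conditioned medium diluted 1 in 25 in low serum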
NOMO-1 viab: STK33 inhibitor candidate reducing NOMO-1 cell viability; 7.5% of 37,000 active; NOMO-1 AML viability, CellTiter-Glo luminescence, 72 h; AID 2330; inhibition, % (concentration not given with the values); in the data active = inhibition above about 80%
MITF inhib: blocks MITF activity. 0.28% of 37,000 active. TRPM1 promoter luciferase, luminescence, 24 h. inhibition, % (test concentration not listed). AID 2240; in the data active = inhibition above about 85%;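 note: human melanocyte line stably carrying TRPM1 promoter luciferase reporter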
PD-1 reverse act: reversal of PD-1 mediated T-cell inhibition | primary human CD4 T cells, PD-L1 beads, CellTiter-Glo 96 h | activation, % (concentration not given with the values) | 29,000 tested, under 10 active | AID 2316; call rule not given here
YB-1 expr inh: YB-1 expression inhibition; U2OS, qRT-PCR YB-1 vs CDIP delta delta Cp, 16 h; active compounds read high; zero = DMSO, each unit about twofold; delta delta Cp (YB-1 minus CDIP) (no concentration beside the values); 0.37% of 30,000 active;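 active = delta delta Cp rounded down to an integer at or above 3, about 3 SD of DMSO wells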;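 note: higher means less YB-1 transcript or more CDIP transcript relative to DMSO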
Numbers stand for hits. The list is not random: actives were taken first. Their share in the collection is about 7.4%.

What do the screens show for `COc1ccccc1N1CCN(CC(=O)Nc2ccc([N+](=O)[O-])cc2C(=O)Nc2ccccc2F)CC1`?
NOMO-1 viab: inactive; MITF inhib: inactive

How did CC(C)(C)OC(=O)N1Cc2ccccc2C[C@H]1C(=O)NCCN1CCOCC1 do in these assays?
Hedgehog inh: inactive; NOMO-1 viab: inactive; MITF inhib: inactive; PD-1 reverse act: inactive; YB-1 expr inh: inactive

Results for C[C@@H]1CN([C@@H](C)CO)C(=O)c2cc(NS(=O)(=O)c3ccccc3)ccc2O[C@@H]1CN(C)Cc1ccc(-c2ccccc2)cc1 ?
NOMO-1 viab: 115; MITF inhib: inactive; YB-1 expr inh: inactive

What do the screens show for `C[C@@H]1CN([C@@H](C)CO)C(=O)c2cc(NC(=O)Nc3ccccc3)ccc2O[C@H]1CN(C)Cc1ccc(Oc2ccccc2)cc1`?
NOMO-1 viab: 112; MITF inhib: inactive; PD-1 reverse act: inactive; YB-1 expr inh: inactive

Results for Cc1nnc(SCC(=O)Nc2cc(Cl)c(Cl)cc2Cl)s1 ?
NOMO-1 viab: inactive; MITF inhib: inactive; PD-1 reverse act: inactive

How did O=c1cc(-c2ccccc2)oc2cc(O)ccc12 do in these assays?
Hedgehog inh: inactive; NOMO-1 viab: inactive; MITF inhib: inactive; PD-1 reverse act: inactive; YB-1 expr inh: inactive

What do the screens show for `NC(=O)c1ccccc1NCC(=O)c1ccc(F)cc1`?
Hedgehog inh: inactive; NOMO-1 viab: inactive; MITF inhib: inactive; PD-1 reverse act: inactive; YB-1 expr inh: inactive

Results for C[C@H]1CN([C@@H](C)CO)C(=O)c2cccc(NC(=O)C3CCOCC3)c2O[C@H]1CN(C)S(=O)(=O)c1ccc(Cl)cc1 ?
Hedgehog inh: 84; NOMO-1 viab: inactive; MITF inhib: inactive; PD-1 reverse act: inactive; YB-1 expr inh: inactive

How did CSc1ccccc1NC(=O)CN(C)S(=O)(=O)c1c(C)cc(C)cc1C do in these assays?
NOMO-1 viab: inactive; MITF inhib: inactive; PD-1 reverse act: inactive

How did Cc1nnc(SCC(=O)Nc2ccc(Cl)c(C)c2)s1 do in these assays?
NOMO-1 viab: inactive; MITF inhib: inactive; PD-1 reverse act: inactive

How did COc1cc(C2OC[C@@H]3[C@@H](c4cc(OC)c(O)c(OC)c4)OC[C@H]23)cc(OC)c1O (some centres not stated) do in these assays?
Hedgehog inh: inactive; NOMO-1 viab: inactive; MITF inhib: inactive; PD-1 reverse act: inactive; YB-1 expr inh: inactive

How did COc1ccc(-c2cc(=O)c3ccccc3o2)cc1 do in these assays?
Hedgehog inh: inactive; NOMO-1 viab: inactive; MITF inhib: inactive; YB-1 expr inh: inactive

How did C[C@H](CO)N1C[C@H](C)[C@H](CN(C)Cc2ccc(Cl)c(Cl)c2)Oc2c(NC(=O)Nc3ccc(F)cc3)cccc2C1=O do in these assays?
Hedgehog inh: inactive; NOMO-1 viab: 99; MITF inhib: inactive; PD-1 reverse act: inactive; YB-1 expr inh: inactive

What do the screens show for `COC(=O)c1c(NC(=O)CSc2ncn[nH]2)sc2c1CCCC2`?
NOMO-1 viab: inactive; MITF inhib: inactive; PD-1 reverse act: inactive

What do the screens show for `C/C=C(/C)C(=O)OC1c2c(ccc3ccc(=O)oc23)OC(C)(C)C1OC(=O)/C(C)=C\C` (configuration not stated)?
Hedgehog inh: inactive; NOMO-1 viab: 111; MITF inhib: inactive; PD-1 reverse act: inactive; YB-1 expr inh: inactive

How did Cc1ccc(S(=O)(=O)Nc2ccc3c(c2)CC(=O)N([C@H](C)CO)C[C@@H](C)[C@@H](CN(C)CC2CCCCC2)O3)cc1 do in these assays?
Hedgehog inh: inactive; NOMO-1 viab: 97; MITF inhib: inactive; PD-1 reverse act: inactive; YB-1 expr inh: inactive

How did CC(C)=CCc1c(O)cc(O)c2c(=O)cc(-c3ccc(O)cc3)oc12 do in these assays?
Hedgehog inh: inactive; NOMO-1 viab: 94; MITF inhib: inactive; PD-1 reverse act: inactive; YB-1 expr inh: inactive

What do the screens show for `CC1(C)C(=O)C=CC2(C)C1CC(O)C1(C)C3=CCC(c4ccoc4)C3(C)CCC21` (configuration not stated)?
Hedgehog inh: inactive; NOMO-1 viab: 118.6; MITF inhib: inactive; PD-1 reverse act: inactive; YB-1 expr inh: inactive

What do the screens show for `C[C@H](CO)N1C[C@H](C)[C@H](CN(C)Cc2ccc3c(c2)OCO3)Oc2ccc(NC(=O)Cc3ccccc3)cc2C1=O`?
Hedgehog inh: inactive; NOMO-1 viab: 108.7; MITF inhib: inactive; PD-1 reverse act: inactive; YB-1 expr inh: inactive

How did COc1cc2c(c(O)c1OC)C(=O)CC(c1ccc(O)cc1)O2 (configuration not stated) do in these assays?
Hedgehog inh: inactive; NOMO-1 viab: inactive; MITF inhib: inactive; PD-1 reverse act: inactive; YB-1 expr inh: inactive

How did C[C@@H]1CN([C@@H](C)CO)C(=O)Cc2cc(NC(=O)Nc3ccc(C(F)(F)F)cc3)ccc2O[C@@H]1CN(C)Cc1ccc(C(F)(F)F)cc1 do in these assays?
NOMO-1 viab: 124; MITF inhib: inactive; YB-1 expr inh: inactive

How did COc1cc2c(c(OC)c1)C(=O)OC(C)C2 (configuration not stated) do in these assays?
Hedgehog inh: inactive; NOMO-1 viab: inactive; MITF inhib: inactive; PD-1 reverse act: inactive; YB-1 expr inh: inactive

How did C[C@H]1CN([C@@H](C)CO)C(=O)c2cccc(NC(=O)Nc3ccc(F)cc3)c2O[C@H]1CN(C)Cc1ccc(C(=O)Nc2ccccc2N)cc1 do in these assays?
NOMO-1 viab: 127.2; MITF inhib: inactive; PD-1 reverse act: inactive; YB-1 expr inh: inactive

How did C[C@@H]1CN([C@@H](C)CO)C(=O)c2cc(NC(=O)Nc3ccccc3)ccc2O[C@@H]1CN(C)Cc1ccc(-c2ccccc2)cc1 do in these assays?
NOMO-1 viab: 113.8; MITF inhib: inactive; PD-1 reverse act: inactive; YB-1 expr inh: inactive

How did COc1cccc(C(=O)Nc2cccc(OCC(=O)O)c2)c1 do in these assays?
NOMO-1 viab: inactive; MITF inhib: inactive; PD-1 reverse act: inactive

How did C[C@@H]1CN([C@H](C)CO)C(=O)c2cccc(NC(=O)Nc3ccccc3)c2O[C@H]1CN(C)Cc1ccc(C(=O)O)cc1 do in these assays?
Hedgehog inh: inactive; NOMO-1 viab: inactive; MITF inhib: inactive; YB-1 expr inh: inactive

Results for COc1cc([C@@H]2c3cc4c(cc3[C@H](O)[C@H]3COC(=O)[C@H]23)OCO4)cc(OC)c1OC ?
Hedgehog inh: 91; NOMO-1 viab: 113; MITF inhib: inactive; YB-1 expr inh: inactive

Results for CCOC(=O)c1nnn2c1nc(N(Cc1ccccc1)Cc1ccccc1)c1ccccc12 ?
NOMO-1 viab: inactive; MITF inhib: inactive; PD-1 reverse act: inactive; YB-1 expr inh: inactive

What do the screens show for `C[C@@H]1CN([C@H](C)CO)C(=O)c2cccc(NC(=O)Nc3ccccc3)c2O[C@@H]1CN(C)Cc1ccc(C(F)(F)F)cc1`?
Hedgehog inh: inactive; NOMO-1 viab: inactive; MITF inhib: inactive; PD-1 reverse act: inactive; YB-1 expr inh: inactive

How did C[C@]12CC[C@@H]3c4ccc(O)cc4CC[C@H]3[C@@H]1CCC2=O do in these assays?
Hedgehog inh: 73; NOMO-1 viab: inactive; MITF inhib: inactive; YB-1 expr inh: inactive

How did CCOC(=O)c1c(NC(=O)C2CC(c3cccc(Br)c3)=NO2)sc(C(=O)OC)c1C (configuration not stated) do in these assays?
NOMO-1 viab: inactive; MITF inhib: inactive

Source: PubChem BioAssay (Broad Institute)
